# Assay outcomes deposited in PubChem by National Center for Advancing Translational Sciences (NCATS).
# This is a sample that favours compounds with a hit; in the whole collection about 9.3% have one here.
# FLuc modulator – inhibits or activates purified firefly luciferase, miR-21 counter-screen; purified FLuc, Km substrates, luminescence inhibition; Potency, µM (series often up to 57.5 µM), for the others: at the top dose activity change, negative = inhibition, actives largely listed as inhibitors; 360,000 tested, 6.9% active;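 note: plate controls were vehicle for no effect and reference inhibitor for full effect; nearly all actives have a fitted effect of over 55% in size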
# Target sequence (P08659 whole entry, looked up): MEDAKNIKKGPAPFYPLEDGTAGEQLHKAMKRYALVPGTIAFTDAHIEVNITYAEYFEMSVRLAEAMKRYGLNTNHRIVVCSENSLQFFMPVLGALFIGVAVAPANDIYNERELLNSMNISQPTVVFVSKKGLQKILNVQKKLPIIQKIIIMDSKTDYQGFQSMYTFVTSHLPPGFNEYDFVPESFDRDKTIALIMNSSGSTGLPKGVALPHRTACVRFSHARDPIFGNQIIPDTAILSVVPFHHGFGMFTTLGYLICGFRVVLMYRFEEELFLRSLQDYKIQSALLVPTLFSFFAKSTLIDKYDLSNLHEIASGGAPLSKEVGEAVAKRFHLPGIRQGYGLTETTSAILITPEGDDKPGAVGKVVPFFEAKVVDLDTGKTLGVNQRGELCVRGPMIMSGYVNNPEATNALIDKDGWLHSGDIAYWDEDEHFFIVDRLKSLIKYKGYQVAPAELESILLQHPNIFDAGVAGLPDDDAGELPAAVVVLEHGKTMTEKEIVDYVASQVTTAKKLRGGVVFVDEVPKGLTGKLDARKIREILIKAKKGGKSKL
#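 Biochemical qHTS of compounds, final roughly 60 µM downward over six points, against 10 nM purified firefly luciferase using Km concentrations of substrates (10 uM D-luciferin, 10 uM ATP) in Tris acetate pH 7.5 buffer; luminescence output.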
# ELG1 DNA repair – blocks ELG1-dependent DNA repair in HEK293T cells. HEK293T ELG1-luciferase reporter, luminescence, 16 h; DNA damage induced by 5-fluorouridine. 330,000 tested, 2.3% active. Potency, µM (titrated, usually from 46.1 µM), inactives show at the top dose activity change, negative = inhibition, actives largely listed as inhibitors; note: % is set by controls: 0 for no effect and ±100 for the full control effect; nearly all actives have a fitted effect of over 55% in size
#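 Step one: seed 2,000 cells per well. Step two: pin-transfer compound or DMSO alongside 5-fluorouridine. Step three: incubate 16 hr, 37 °C, 5% CO2. Step four: add ONE-Glo, wait 30 min, read luminescence.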
# SMN2 splice enh – SMN2 splice variant enhancement | HEK293 SMN2-luciferase splicing reporter, luminescence, 30-36 h | Potency, µM (top dose mostly 46.1 µM), inactives show top-dose activity change, positive = activation, hits mostly activators | 210,000 tested, 2.8% active | AID 1458; note: % of control where 0% means no effect; nearly all actives have a fitted effect of over 55% in size
#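 HEK293 cells carry an SMN2 […]–luciferase reporter in which exon 7 inclusion puts luciferase in frame. Cells were plated 10-12 h before compound addition, then incubated 30-36 h at 37C. ONE-Glo luminescence was read; sodium butyrate at 4.5 mM final served as control.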
# NPC1 prom act – activators of NPC1 promoter; 320,000 tested, 2.4% active; AID 485313; Potency, µM (highest dose often 9.22 µM), without a hit: top-dose activation, actives largely listed as activators; Huh7 NPC1 promoter luciferase reporter, 24 h; note: % of control where 0% means no effect; nearly all actives have a fitted effect of over 60% in size
#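 Compounds in DMSO were transferred onto Huh7 NPC1-luciferase reporter cells pre-incubated 2 h; after 24 h at 37 °C, Amplite reagent was dispensed and luminescence recorded 10 min later.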
# Rab9 prom act – Rab9 promoter activation; Huh7 Rab9 promoter-luciferase reporter, luminescence, 24 h; Potency, µM (doses to about 9.22 µM), inactives show at the highest dose activation, negative = inhibition, most hits filed as activators; 320,000 tested, 2.8% active; AID 485297; note: % of control where 0% means no effect; nearly all actives have a fitted effect of over 60% in size
#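 Quantitative HTS format; Huh7 Rab9-luciferase reporter cells (1500/well) receive compound 2 h post-plating, incubate 24 h at 37 °C, then get luciferase reagent for 10 min before luminescence reading.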
# ELG1 genotox – genotoxicity induction in ELG1-luciferase HEK293T cells; AID 504466; Potency, µM (doses to about 46 µM), for inactives: top-dose activity change, positive = activation, usual class: activators; HEK293T ELG1-luciferase reporter, luminescence, 16 h; 330,000 tested, 1.3% active; note: % of control where 0% means no effect; nearly all actives have a fitted effect of over 60% in size
#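 Reporter readout depends on ELG1 protein level, which increases with genetic stress. After 16 hr compound exposure at 37 °C, luciferase activity was quantified using ONE-Glo.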
# * marks the source's active call; other numbers are inactive results; ? = inconclusive; . = no result shown; [ ] = another dose, or the depositor's remark. Calls come from the whole dose curve; as a rule, active = well fitted curve in the direction sought with a large enough effect; inconclusive = small, poorly fitted or top-dose-only effect, or another doubt; inactive = no such curve, though single readings can be large; an effect the other way counts as inactive or inconclusive. Potency is the fitted concentration of half-maximal effect.
SMILES,FLuc modulator,ELG1 DNA repair,SMN2 splice enh,NPC1 prom act,Rab9 prom act,ELG1 genotox
CCC1=C(OC(=O)N(CC)CC)N2C(=O)OC(=NCCc3c[nH]c4ccccc34)[C@]2(C)[C@H]2C1=CC[C@H]1C(=O)N(CC(=O)OC)C(=O)[C@H]12,0%,13%,-1%,0%,-6%,0%
CC1CCC(NC(=O)c2ccc(/C=C3\Oc4ccccc4N(C)C3=O)cc2)CC1 (configuration not stated),-5%,-16%,-6%,0%,0%,0%
CCCc1ccc(C(=O)NNC(=O)c2ccc(Br)cc2)cc1,3%,1%,-21%,-2%,0%,-1%
C=CCn1c(SCC(=O)NCc2ccc3c(c2)OCO3)nc2scc(-c3ccc(F)cc3)c2c1=O,4%,15µM*,7%,-2%,-2%,-1%
COc1ccc(C(=O)NCCn2cc(SCC(N)=O)c3ccccc32)cc1,15µM*,?,.,12%,22%,4%
COc1ccc(-c2cc(C)nc(SCC(=O)c3cccc([N+](=O)[O-])c3)n2)cc1,0%,21µM*,-19%,-3%,-5%,-2%
O=C(N/N=C/c1cccc(OC(=O)c2ccccc2Cl)c1)c1cccnc1,24µM*,?,.,24%,10%,18%
Cc1c(Cl)cccc1NC(=O)c1cc(-c2ccccc2O)n[nH]1,21µM*,?,0%,?,?,?
CCc1ccc(C2=NN(C(=O)OC)C(O)(C(F)(F)F)C2)cc1 (configuration not stated),2.7µM*,?,-2%,0.45µM*,0.63µM*,?
CC(=O)c1ccc(NC(=O)CCc2c(C)nc3cc(-c4ccc(Cl)cc4)nn3c2C)cc1,17µM*,.,-21%,.,.,.
CCN(CC)S(=O)(=O)c1ccc2nc(NC(=O)c3cccnc3)sc2c1,19µM*,.,.,.,.,.
NC(=NCc1ccccc1)NC(=O)c1nc(Cl)c(N)nc1N,.,.,-6%,?,7%[46.1 µM],.
C[C@H](CO)N1C[C@H](C)[C@@H](CN(C)Cc2ccc3c(c2)OCO3)Oc2c(NC(=O)Cc3ccccc3)cccc2C1=O,.,?,.,.,.,-5%
CCCCOc1ccc(OCCNC(=O)c2ccco2)cc1,?,17%,.,-11%,21%,?
Oc1cccc(Nc2nc(O)c(/C=C3\C=Nc4ccccc43)s2)c1,21µM*,?,.,3%,7%,?
CCc1ccc(-n2c(=O)c3c4c(sc3n(CC(=O)c3ccc(Cl)cc3)c2=O)CCC4)cc1,0%,.,-1%,.,.,.
c1ccc(-c2nc(-c3cccc4ccccc34)c(Nc3ccc4ccccc4c3)o2)cc1,.,.,9%,.,.,.
Cc1cc(=O)oc2cc(NC(=O)c3ccnn3C)ccc12,?,?,.,2.8µM*,4µM*,16µM*
Cc1ccnc(NC(=O)c2ccc(S(=O)(=O)N3CCCCCC3)cc2)c1,8.5µM*,?,.,16%,27%,11%
Cc1cc(=O)cc(C)n1-c1ccc(Cl)cc1,-1%,-16%,-5%,-1%,0%,1%
C=CCC1(O)CCOc2ccccc21 (configuration not stated),.,.,-3%,.,.,.
O=C(Nc1ccccc1)OC1CC2CC1C1CCCC21 (configuration not stated),7.6µM*,?,.,?,2.5µM*,?
CCOc1ccc(CNC(=O)CN2N=C(c3ccccc3)CCC2=O)cc1OC,0%,.,.,.,.,.
CCCCn1c(SCc2ccc(C(=O)OC)o2)nc2cc(S(N)(=O)=O)ccc21,-8%,10µM*,-35%,-7%,-18%,-8%
O=C(c1cccc(NS(=O)(=O)c2cccc(F)c2)c1)N1CCCC1,1%,-4%,.,-1%,-1%,-1%
SMILES,FLuc modulator,ELG1 DNA repair,SMN2 splice enh,NPC1 prom act,Rab9 prom act,ELG1 genotox
O=C(c1ccc(CSc2nc3ccncc3[nH]2)cc1)N1CCN(c2cccc(Cl)c2)CC1,-1%,26µM*,-70%,-18%,-23%,-4%
O=C1c2ccccc2C(=O)N1Cc1nc(-c2ccccn2)no1,-15%,.,-13%,.,.,.
O=C(N/N=C/c1cccc([N+](=O)[O-])c1)c1cc2c(ccc3ccccc32)o1,-4%,?,-5%,?,-5%,14%
C=CCN1C=CC(=C/C=C(/C#N)C(=O)OCC)C=C1,2.4µM*,?,1.4µM*,2.5µM*,2µM*,7.3µM*
O=C(c1ccc(Br)cc1)N1CCC(C(=O)N2CCN(c3ccccc3)CC2)CC1,-4%,?,.,-5%,1%,-11%
Cc1ccc(/C=C/c2nc3ccccc3c(=O)[nH]2)cc1,0.15µM*,?,.,0.5µM*,0.35µM*,?
O=C(NCC1CCCN1S(=O)(=O)c1cccs1)C(=O)Nc1ccccc1Cl (configuration not stated),-20%,-22%,.,1%,13%,0%
CCN(CC)C(=O)[C@H]1C[C@H](CC(=O)NCc2ccc(OC)c(OC)c2)C(=O)N2CCc3c([nH]c4cc(-c5ccco5)ccc34)[C@]12C,.,23µM*,.,.,.,-14%
CCCCN1CCCc2cc(CN(CCCN3CCOCC3)C(=O)Nc3ccc(CC)cc3)ccc21,7%,.,.,.,.,.
O=Cc1c(-c2ccc(F)cc2)nc2ccccn12,-10%,?,-4%,10%,14%,3%
Cc1ccc(NC(=S)NCCc2ccccc2)nc1,17µM*,?,25µM*,27%,?,?
Cc1ccnc(NC(=O)c2cnc(Cl)c(Cl)c2)c1,17µM*,11%,.,-5%,10%,?
Cc1ccc2nc(NC(=S)NC(=O)c3ccco3)sc2c1,0.48µM*,?,11µM*,1.4µM*,3.5µM*,?
COC(=O)[C@@H]1C2CC3c4[nH]c5cc(OC)ccc5c4CCN3CC2C[C@H](OC(=O)c2cc(OC)c(OC)c(OC)c2)C1OC (some centres not stated),.,.,-3%,.,.,.
CC(C)(C)C(=O)NCC12C=CC(O1)C1C(=O)N(c3ccccc3)C(=O)C12 (configuration not stated),2%,9%,-19%,-4%,0%,-1%
CC(C)CNC(=O)[C@H](Cc1ccccc1)NC(=O)c1cccs1,2%,4%,.,2%,1%,-4%
CCn1ncc(C2=NOC(C(=O)Nc3c(C)nn(Cc4ccc(F)cc4)c3C)C2)c1C (configuration not stated),2%,15µM*,-39%,-1%,-2%,-9%
CCOC(=O)/C(C#N)=C/c1ccc(-c2ccc(C)cc2)o1,3.8µM*,.,10%,.,.,.
O=C(Nc1cccc(O)c1)c1ccc(Br)cc1,12µM*,?,4%,?,?,5.8µM*
O=C(NNc1nc2cc3c(cc2s1)OCCO3)c1ccccc1,9.5µM*,?,20µM*,?,?,?
Cc1ccc2oc(C(=O)Nc3c(C(=O)Nc4ccccc4)oc4ccccc34)cc(=O)c2c1,1%,.,3%,.,.,.
COc1ccc(CCNC(=O)Cn2nnc(-c3cccs3)n2)cc1OC,0%,0%,-19%,-3%,11%,-2%
